Compound activity deposited in PubChem BioAssay by several laboratories.
tim10-1 inh: growth inhibitors of tim10-1 mutant yeast, primary screen, luminescence, uHTS; S. cerevisiae tim10-1 ts strain growth, BacTiter-Glo, 24 h; inhibition, % at 20 µM; hit rate 2.2% among 330,000;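 active means inhibition of at least 40%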;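 further: mutant grown at 25 °C; 0% = DMSO wells with yeast and 100% = wells holding no yeast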
NALP3 yeast inh: NALP3 inflammasome inhibitors in reconstituted yeast, primary screen, luminescence, uHTS | hit rate 0.39% among 330,000 | inhibition, % at 10 µM | Yeast reconstituted NLRP3/ASC/caspase-1, beta-gal luminescence, 24 h;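 active means inhibition of 50% or more; inactive means inhibition below 50%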;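 further: plate controls were induced DMSO wells for no effect and uninduced yeast grown without galactose for full effect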
PfHsp90 yeast 2: growth inhibition of PfHsp90-expressing yeast, primary screen, antimalarial PfHsp90 inhibitor project, S. cerevisiae, BacTiter-Glo luminescence, single point, set 2; BacTiter-Glo ATP, 48 h; yeast lacking PDR1 and PDR3 efflux regulators; inhibition, % at 9.4 µM; hit rate 0.32% among 310,000; AID 504621, 2011;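 active means every replicate shows inhibition above about 80%, whatever the replicate mean, limit read from the data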;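 further: 0% = DMSO neutral controls and 100% = 20 µM radicicol positive controls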
tim23-1 inh: growth inhibitors of tim23-1 mutant yeast, primary screen, luminescence, uHTS | hit rate 1.3% among 330,000 | S. cerevisiae tim23-1 growth, BacTiter-Glo luminescence, 24 h | inhibition, % at 20 µM;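 active means growth inhibition of the mutant yeast at or above 50%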;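 further: temperature-sensitive mutant grown at 25 °C; plate controls were DMSO-treated mutant yeast for no effect and medium wells lacking yeast for full effect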
NALP1 yeast inh: NALP1 inflammasome inhibitors in reconstituted yeast, colorimetric, S. cerevisiae, triplicate retest; S. cerevisiae NALP1/ASC/caspase-1 growth, X-gal OD620, 72 h; inhibition, % at 10 µM; hit rate 0.61% among 280,000; AID 2071, 2009; in the data active means inhibition mostly above about 24%, no sharp cut-off; inactive means mostly below about 32%
TIM10 inh: growth inhibitors of isogenic TIM10 control yeast, primary screen, counter-screen for tim10-1 yeast inhibitor project, luminescence, uHTS; S. cerevisiae TIM10 strain growth, BacTiter-Glo luminescence, 24 h; inhibition, % at 10 µM; hit rate 1.4% among 330,000; AID 463195, 2010;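 active means inhibition of 40% or more at the single tested concentration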;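 further: wild-type TIM10 isogenic control strain grown at permissive 25 °C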
tim10-1 conf: growth inhibitors of tim10-1 mutant yeast, confirmation, single concentration, luminescence, S. cerevisiae | S. cerevisiae tim10-1 ts strain growth, BacTiter-Glo, 24 h | inhibition, % at 20 µM | hit rate 56% among 7,400 | shares compounds with tim10-1 inh;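 active means inhibition of yeast growth at or above a set limit in either of two repeat tests at 20 µM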;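 further: tim10-1 mutant grown at permissive 25 °C to find synthetic lethal compounds; 0% = DMSO yeast wells and 100% = medium wells without yeast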
* hit, by the source's call; x = no result shown. Rows were chosen to be rich in hits. Some 4.1% of all compounds tested hit in one or more screens of this group.

SMILES	tim10-1 inh	NALP3 yeast inh	PfHsp90 yeast 2	tim23-1 inh	NALP1 yeast inh	TIM10 inh	tim10-1 conf
CC1CCc2c(sc(N)c2C(N)=O)C1 (stereo not drawn)	40.8*	4.8	x	16.6	x	0.5	25.2
CN(C)C=Nc1ncc2c3ccccc3n(Cc3ccccc3)c2c1C#N	11.5	10.4	-12.0	3.2	13.7	5.5	x
Cc1ccc(SCC(=O)NC(=O)c2ccccc2Br)c(C)c1	9.6	23.9	-16.0	33.2	x	3.5	x
O=C(NNC(=S)Nc1cccc(C(F)(F)F)c1)c1cccc(Cl)c1	50.1*	11.7	-15.4	41.4	14.7	35.6	45.6*
S=C(N/N=C/c1cccc2ccccc12)Nc1cccc(Cl)c1	43.1*	26.2	-2.4	27.0	-3.7	-2.4	36.9*
CCOC(=O)/C(=C/c1ccc(Cl)cc1)NC(=O)c1ccco1	40.5*	-10.9	-4.1	28.7	24.1	-7.3	17.6
CC(N=c1ccccn1C(=O)Nc1cccc(C(F)(F)F)c1)c1ccco1 (stereo not drawn)	41.2*	16.2	x	28.9	12.7	32.8	32.7*
COc1cc(CC(=O)N(CC(C)C)C2CCS(=O)(=O)C2)cc(OC)c1OC (stereo not drawn)	7.0	22.1	x	8.7	x	1.8	x
Cn1c2ccccc2c(=O)c2ccc(C#CC3(N)CCCCC3)cc21	44.8*	9.6	5.5	32.6	22.1	27.5	36.1*
COc1cccc(Nc2ncnc3onc(-c4ccccc4OC)c23)c1	4.3	26.5	-15.0	13.2	23.5	16.1	x
CC(=O)c1cccc(NC(=O)CSC(=O)c2ccccc2)c1	31.7	8.9	x	34.6	31.9	22.3	x
Cc1ccc2c(CN3CCCCC3)cc(=O)oc2c1	-3.0	14.2	-19.7	4.4	13.5	3.0	x
O=C(Nc1nc2ccc(Cl)cc2s1)c1ccco1	40.1*	20.1	11.7	33.6	-7.3	39.4	29.9
O=C(C1=C(c2ccccc2)C(=O)c2ccccc2C1=O)c1ccccc1	x	x	-28.4	x	24.7	x	x
Cc1ccc(NC(=S)NCCSc2ccc(Cl)cc2)cc1	38.4	32.6	-4.8	36.4	6.0	32.2	x
COc1cccc(-c2noc(N)c2C#N)c1	52.0*	11.2	-10.6	36.1	0.5	31.5	44.2*
CCOc1cc(N2CCOCC2)c(OCC)cc1NC(=O)c1cc(S(=O)(=O)N2CCOCC2)ccc1C	-5.8	-9.9	-0.1	4.5	x	7.3	x
COc1ccc2cc(C(C)C(=O)N3CCC(C(N)=O)CC3)ccc2c1 (stereo not drawn)	17.9	16.8	1.0	16.8	20.3	-9.7	x
Nc1nc(-c2ccccc2)cc(-c2ccccc2O)n1	43.0*	-3.6	-24.0	46.3	14.5	29.2	-7.7
O=C(N/N=C(\CC(=O)c1cccs1)C(F)(F)F)c1ccncc1	19.7	22.8	6.2	20.5	-2.2	20.3	x
Cc1ccc(CC(=O)OC(C)C(=O)NC2CCCCC2C)cc1C (stereo not drawn)	33.8	2.8	0.3	34.9	x	23.2	x
C=CCOCCN1C(=O)C2C(c3ccccc3)C=CC(c3ccccc3)C2C1=O (stereo not drawn)	41.2*	7.7	9.9	40.5	24.7	25.1	24.5
CCn1c(SC/C=C/c2ccccc2)nnc1-c1cccs1	7.1	21.1	x	45.3	-1.8	26.7	x
Cc1cccc(NCCC(=O)c2ccc([N+](=O)[O-])cc2)c1C	40.4*	15.7	x	21.7	20.3	23.0	37.9*
O=C(O)C1=CC[C@@H](c2ccc(Cl)cc2)N(S(=O)(=O)c2ccc(Cl)cc2)[C@H]1c1cccc(Cl)c1	40.2*	5.5	-7.5	9.3	x	-7.7	12.6
CN(CC(=O)Nc1cccc(S(=O)(=O)N2CCCC2)c1)CC(=O)Nc1ccc(Cl)c(C(F)(F)F)c1	3.1	22.1	x	-18.1	x	11.8	x
